About 79,000 compounds went through this panel and 15% of them were active in at least one assay; those are over-represented in the sample as a whole. The source made the active and inactive calls. No stated cut-off is given here; in the data, active means growth inhibition above about 70%; inactive means the rest.
Tests used:
[1] = NCI Yeast Anticancer Drug Screen. Data for the rad52 strain (AID 147);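 further: 0% = growth of vehicle-treated control cultures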; conditions: S. cerevisiae rad52 mutant growth inhibition, active compounds read high
Summary of the method: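 Vehicle-treated cultures served as the reference for growth inhibition of compound-exposed yeast bearing a DNA repair mutation.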

[2] = NCI Yeast Anticancer Drug Screen. Data for the rad50EPP+ strain (AID 151);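 further: 0% = growth of vehicle-treated control cultures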; conditions: S. cerevisiae rad50 mutant strain, active compounds read high
Summary of the method: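 In this screen, rad50EPP+ yeast were exposed to compounds. Growth inhibition was scored against vehicle-treated controls.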

[3] = NCI Yeast Anticancer Drug Screen. Data for the mgt1 strain (AID 153); conditions: S. cerevisiae mgt1 mutant growth inhibition, active compounds read high
Summary of the method: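 mgt1 strain exposed; growth vs vehicle control recorded as inhibition.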

[4] = NCI Yeast Anticancer Drug Screen. Data for the rad50 strain (AID 155);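 further: 0% = growth of vehicle-only cultures of the same strain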; conditions: S. cerevisiae rad50 strain growth inhibition, active compounds read high
Summary of the method: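 Cells are treated with compound, grown, and their growth is then scored against vehicle-only cultures of the same repair-deficient yeast strain.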

[5] = NCI Yeast Anticancer Drug Screen. Data for the mec2-1 strain (AID 157); conditions: S. cerevisiae mec2-1 strain, active compounds read high
Summary of the method: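 Vehicle-treated cultures served as reference for growth inhibition of compound-exposed mec2-1 yeast.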

[6] = NCI Yeast Anticancer Drug Screen. Data for the rad14 strain (AID 159);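 further: 0% = growth of vehicle-treated control cultures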; conditions: S. cerevisiae rad14 strain growth inhibition, active compounds read high
Summary of the method: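 Readout: yeast growth inhibition, referenced to vehicle-only cultures. Strain bears a defined alteration in DNA damage repair.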

[7] = NCI Yeast Anticancer Drug Screen. Data for the sgs1 mgt1 strain (AID 161);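 further: 0% = growth of cultures given vehicle only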; conditions: S. cerevisiae sgs1 mgt1 strain, active compounds read high
Summary of the method: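 Test agents were incubated with a DNA-repair-mutant yeast strain. Growth was then read and compared against vehicle-treated controls.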

[8] = NCI Yeast Anticancer Drug Screen. Data for the CLN2oe strain (AID 163);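 further: 0% = growth of vehicle-only control cultures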; conditions: S. cerevisiae CLN2oe strain, active compounds read high
Summary of the method: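 Inhibition relative to vehicle-treated yeast is reported. Cells: strain with genetic alteration in cell-cycle control, grown with compound.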

[9] = NCI Yeast Anticancer Drug Screen. Data for the cln2 rad14 strain (AID 165);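 further: 0% = growth equal to vehicle treated cultures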; conditions: S. cerevisiae cln2 rad14 strain, active compounds read high
Summary of the method: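 Each compound was tested on cln2 rad14 yeast. Inhibition of growth was calculated against vehicle-exposed controls.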

[10] = NCI Yeast Anticancer Drug Screen. Data for the bub3 strain (AID 167); conditions: S. cerevisiae bub3 mutant strain, active compounds read high
Summary of the method: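 Part of a panel of yeast mutants defective in DNA damage repair or cell cycle regulation. Each strain is grown with compound, and inhibition is calculated relative to solvent-treated cultures.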

[11] = NCI Yeast Anticancer Drug Screen. Data for the wt2 strain (AID 169);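 further: 0% = growth of vehicle-treated yeast cultures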; conditions: S. cerevisiae wt2 strain growth inhibition, active compounds read high
Summary of the method: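 Inhibition of yeast growth was determined after compound treatment, normalised to controls receiving only vehicle.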

[12] = NCI Yeast Anticancer Drug Screen. Data for the mlh1 strain (AID 171);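 further: 0% = growth of vehicle-treated control cultures of the same strain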; conditions: S. cerevisiae mlh1 strain growth inhibition, active compounds read high
Summary of the method: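 Vehicle-normalised growth inhibition of a repair- or checkpoint-altered yeast strain following compound treatment.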

[13] = NCI Yeast Anticancer Drug Screen. Data for the sgs1 strain (AID 173);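 further: 0% = growth of vehicle-only control cultures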; conditions: S. cerevisiae sgs1 mutant, active compounds read high
Summary of the method: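 Screen format: yeast with repair or checkpoint alterations, compound exposure, growth read relative to vehicle.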

[14] = NCI Yeast Anticancer Drug Screen. Data for the mlh1 rad18 strain (AID 175); conditions: S. cerevisiae mlh1 rad18 strain growth inhibition, active compounds read high
Summary of the method: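 Vehicle-treated cultures served as the reference for growth inhibition in a yeast strain carrying DNA damage repair alterations exposed to each compound.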

[15] = NCI Yeast Anticancer Drug Screen. Data for the rad18 strain (AID 177); conditions: S. cerevisiae rad18 mutant growth inhibition, active compounds read high
Summary of the method: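 Test articles were incubated with altered yeast defective in DNA damage repair. Results are given as inhibition of growth versus vehicle.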

[16] = at 5.0 µM (retest, dose inferred, filed as 0.5)
[17] = at 50.0 µM (retest, dose inferred, filed as 5.0)

Measured: growth inhibition

COc1ccc(N=N/C(=N\NC(=O)c2cc(Br)ccc2O)c2ccc(N(CCC#N)CCC#N)cc2OC)cc1
inactive: [1]; at 1.2 µM 29% | [1]; at 3.7 µM 44% | [1]; at 11.0 µM 44% | [1]; at 33.0 µM 57% | [2]; at 1.2 µM -4% | [2]; at 3.7 µM -7% | [2]; at 11.0 µM -11% | [2]; at 33.0 µM -19% | [2]; at 100.0 µM 24% | [3]; at 1.2 µM 33% | [3]; at 3.7 µM 35% | [3]; at 11.0 µM 24% | [3]; at 33.0 µM 46% | [3]; at 100.0 µM 69% | [4]; at 1.2 µM 46% | [4]; at 3.7 µM 43% | [4]; [16] 20% | [4]; at 11.0 µM 49% | [4]; at 33.0 µM 59% | [4]; [17] 25% | [4]; at 50.0 µM 45.1% | [5]; at 1.2 µM -4% | [5]; at 3.7 µM -6% | [5]; [16] 22% | [5]; at 11.0 µM -8% | [5]; at 33.0 µM 13% | [5]; [17] 24% | [5]; at 50.0 µM 43.4% | [5]; at 100.0 µM 31% | [6]; at 1.2 µM 33% | [6]; at 3.7 µM 26% | [6]; at 11.0 µM 21% | [6]; at 33.0 µM 3% | [6]; at 100.0 µM 45% | [7]; [16] -8% | [7]; [17] 69% | [7]; at 50.0 µM 8.9% | [8]; at 1.2 µM 11% | [8]; at 3.7 µM 14% | [8]; at 11.0 µM 24% | [8]; at 33.0 µM 33% | [8]; at 100.0 µM 28% | [9]; [16] -4% | [9]; [17] 32% | [9]; at 50.0 µM 30.9% | [10]; at 1.2 µM 28% | [10]; at 3.7 µM 14% | [10]; [16] 19% | [10]; at 11.0 µM 16% | [10]; at 33.0 µM 49% | [10]; [17] 69% | [10]; at 50.0 µM 43.4% | [10]; at 100.0 µM 68% | [11]; at 1.2 µM -20% | [11]; at 3.7 µM -11% | [11]; at 11.0 µM -15% | [11]; at 33.0 µM -9% | [11]; at 100.0 µM 65% | [12]; at 1.2 µM 33% | [12]; at 3.7 µM 35% | [12]; at 11.0 µM 24% | [12]; at 33.0 µM 46% | [12]; at 100.0 µM 69% | [13]; at 1.2 µM 34% | [13]; at 3.7 µM 37% | [13]; at 11.0 µM 33% | [13]; at 33.0 µM 42% | [14]; [16] 20% | [14]; [17] 26% | [14]; at 50.0 µM 65.4% | [15]; at 1.2 µM 14% | [15]; at 3.7 µM 20% | [15]; at 11.0 µM 18% | [15]; at 33.0 µM 33% | [15]; at 100.0 µM 49%
active: [1]; at 100.0 µM 71% | [4]; at 100.0 µM 82% | [13]; at 100.0 µM 71%

C=C(CCCO)[C@@H]1CC[C@@](C)(O)[C@H]1C
inactive: [1]; at 1.2 µM -7% | [1]; at 3.7 µM -9% | [1]; at 11.0 µM -13% | [1]; at 33.0 µM -8% | [1]; at 100.0 µM -12% | [2]; at 1.2 µM -38% | [2]; at 3.7 µM -32% | [2]; at 11.0 µM -54% | [2]; at 33.0 µM -38% | [2]; at 100.0 µM -48% | [4]; at 1.2 µM -5% | [4]; at 3.7 µM -7% | [4]; [16] 38% | [4]; at 11.0 µM -16% | [4]; at 33.0 µM -17% | [4]; at 50.0 µM 49% | [4]; at 100.0 µM -33% | [5]; at 1.2 µM -53% | [5]; at 3.7 µM -39% | [5]; [16] 44% | [5]; at 11.0 µM -48% | [5]; at 33.0 µM -41% | [5]; at 50.0 µM 68.2% | [5]; at 100.0 µM -34% | [6]; at 1.2 µM -51% | [6]; at 3.7 µM -43% | [6]; at 11.0 µM -37% | [6]; at 33.0 µM -35% | [6]; at 100.0 µM -56% | [7]; [16] -1% | [7]; [17] -9% | [7]; at 50.0 µM 55.5% | [8]; at 1.2 µM -24% | [8]; at 3.7 µM -13% | [8]; at 11.0 µM -27% | [8]; at 33.0 µM -25% | [8]; at 100.0 µM -35% | [9]; [16] 46% | [9]; [17] 28% | [9]; at 50.0 µM 9.15% | [10]; at 1.2 µM -17% | [10]; at 3.7 µM -6% | [10]; [16] 18% | [10]; at 11.0 µM -12% | [10]; at 33.0 µM -9% | [10]; [17] -1% | [10]; at 50.0 µM 55.5% | [10]; at 100.0 µM -12% | [11]; at 1.2 µM -30% | [11]; at 3.7 µM -27% | [11]; at 11.0 µM -33% | [11]; at 33.0 µM -30% | [11]; at 100.0 µM -23% | [12]; at 1.2 µM -20% | [12]; at 3.7 µM -23% | [12]; at 11.0 µM -39% | [12]; at 33.0 µM -31% | [12]; at 100.0 µM -48% | [13]; at 1.2 µM -35% | [13]; at 3.7 µM -28% | [13]; at 11.0 µM -31% | [13]; at 33.0 µM -29% | [13]; at 100.0 µM -39% | [14]; [16] 36% | [14]; at 50.0 µM 43.3% | [15]; at 1.2 µM -38% | [15]; at 3.7 µM -38% | [15]; at 11.0 µM -45% | [15]; at 33.0 µM -46% | [15]; at 100.0 µM -66%
active: [4]; [17] 90% | [5]; [17] 93% | [14]; [17] 87%

Reference: PubChem BioAssay (NCI)
